# Data from paper PMC7862700, “An all-to-all approach to the identification of sequence-specific readers for epigenetic DNA modifications on cytosine”.
# How the values were obtained:
# Experiment in all cases: DAPPL (digital affinity profiling via proximity ligation, sequencing); 10 mM Tris-HCl pH 7.5, 50 mM NaCl, 1 mM DTT, 4% glycerol, room temperature, 30 min; GST-TFs on glutathione beads, 16-mer random dsDNA library, 0.1% formaldehyde crosslink after washing; high values mean tight binding
# Details in all cases: protein: recombinant; tags: N-terminal GST; dsDNA, one strand shown
# [1] = target: T1, ERF (Homo sapiens, UniProt P50548 1-548)
# T1 sequence: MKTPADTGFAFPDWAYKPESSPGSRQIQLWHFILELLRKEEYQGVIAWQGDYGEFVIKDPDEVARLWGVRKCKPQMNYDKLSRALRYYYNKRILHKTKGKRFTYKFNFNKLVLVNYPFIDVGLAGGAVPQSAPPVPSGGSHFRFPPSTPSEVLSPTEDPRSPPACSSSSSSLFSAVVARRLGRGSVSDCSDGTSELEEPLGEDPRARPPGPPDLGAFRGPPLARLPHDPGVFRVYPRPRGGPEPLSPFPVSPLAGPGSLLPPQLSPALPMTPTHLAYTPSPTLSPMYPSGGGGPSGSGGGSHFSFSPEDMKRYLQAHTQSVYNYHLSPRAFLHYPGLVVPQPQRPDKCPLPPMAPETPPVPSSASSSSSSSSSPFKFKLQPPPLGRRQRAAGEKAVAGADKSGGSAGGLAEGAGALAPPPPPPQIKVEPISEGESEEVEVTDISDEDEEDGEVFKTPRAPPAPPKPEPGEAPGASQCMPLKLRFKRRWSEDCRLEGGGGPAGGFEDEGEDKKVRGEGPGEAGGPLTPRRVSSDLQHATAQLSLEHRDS
# Summary of the method: (§1)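 Sequencing on an Illumina NextSeq500 followed washing, crosslinking with 0.1% formaldehyde, proximity ligation (BsaI/T4 ligase, 1 h, 37 °C) and PCR amplification of pools that had been incubated for 30 min at room temperature with 200 nmole of a random double-stranded 16-mer DNA library in Tris/NaCl/DTT/glycerol buffer. Each pool held DNA-barcoded human transcription factors, expressed in yeast as GST fusions and captured on glutathione beads, plus a tag-only sample. Binding signal is a hexamer's read frequency for a factor divided by its frequency in the tag-only sample.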
# [2] = target: T2, ETV3L (Homo sapiens, UniProt Q6ZN32 1-361)
# T2 sequence: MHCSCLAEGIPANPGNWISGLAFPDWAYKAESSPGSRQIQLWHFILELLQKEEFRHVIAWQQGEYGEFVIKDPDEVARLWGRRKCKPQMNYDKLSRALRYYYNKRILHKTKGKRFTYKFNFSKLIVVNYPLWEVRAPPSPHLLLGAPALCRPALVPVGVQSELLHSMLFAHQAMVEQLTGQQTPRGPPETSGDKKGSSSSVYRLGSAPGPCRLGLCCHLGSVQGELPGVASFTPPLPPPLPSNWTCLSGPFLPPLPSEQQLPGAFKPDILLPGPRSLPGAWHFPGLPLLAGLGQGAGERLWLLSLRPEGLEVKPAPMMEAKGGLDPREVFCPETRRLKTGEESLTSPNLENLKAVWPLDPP
# Summary of the method: as §1
# [3] = target: T3, ETS2 (Homo sapiens, UniProt P15036 1-469)
# T3 sequence: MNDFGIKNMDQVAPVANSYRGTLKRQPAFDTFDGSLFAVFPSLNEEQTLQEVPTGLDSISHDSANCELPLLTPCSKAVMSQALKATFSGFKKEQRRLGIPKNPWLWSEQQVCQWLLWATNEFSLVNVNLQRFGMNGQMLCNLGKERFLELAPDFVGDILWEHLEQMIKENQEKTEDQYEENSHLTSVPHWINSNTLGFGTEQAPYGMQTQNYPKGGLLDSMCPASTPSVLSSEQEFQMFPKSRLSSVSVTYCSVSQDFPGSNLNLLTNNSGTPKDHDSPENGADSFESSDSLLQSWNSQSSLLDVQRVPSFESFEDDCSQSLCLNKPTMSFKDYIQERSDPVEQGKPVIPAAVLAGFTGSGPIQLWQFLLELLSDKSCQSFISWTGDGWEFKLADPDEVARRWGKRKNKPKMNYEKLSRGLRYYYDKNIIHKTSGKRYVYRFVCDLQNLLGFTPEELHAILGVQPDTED
# Summary of the method: as §1
# [4] = target: T4, SPDEF (Homo sapiens, UniProt O95238 1-335)
# T4 sequence: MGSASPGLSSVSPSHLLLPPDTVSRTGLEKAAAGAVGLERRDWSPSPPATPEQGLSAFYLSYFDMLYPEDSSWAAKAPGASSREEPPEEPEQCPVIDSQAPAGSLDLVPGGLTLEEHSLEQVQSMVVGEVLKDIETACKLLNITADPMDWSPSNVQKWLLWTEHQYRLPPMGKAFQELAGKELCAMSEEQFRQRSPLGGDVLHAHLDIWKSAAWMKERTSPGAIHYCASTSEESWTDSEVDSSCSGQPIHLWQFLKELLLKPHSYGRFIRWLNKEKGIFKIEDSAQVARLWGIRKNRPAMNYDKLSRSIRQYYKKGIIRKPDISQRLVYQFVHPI
# Summary of the method: as §1
# [5] = target: T5, ETV7 (Homo sapiens, UniProt Q9Y603 1-341)
# T5 sequence: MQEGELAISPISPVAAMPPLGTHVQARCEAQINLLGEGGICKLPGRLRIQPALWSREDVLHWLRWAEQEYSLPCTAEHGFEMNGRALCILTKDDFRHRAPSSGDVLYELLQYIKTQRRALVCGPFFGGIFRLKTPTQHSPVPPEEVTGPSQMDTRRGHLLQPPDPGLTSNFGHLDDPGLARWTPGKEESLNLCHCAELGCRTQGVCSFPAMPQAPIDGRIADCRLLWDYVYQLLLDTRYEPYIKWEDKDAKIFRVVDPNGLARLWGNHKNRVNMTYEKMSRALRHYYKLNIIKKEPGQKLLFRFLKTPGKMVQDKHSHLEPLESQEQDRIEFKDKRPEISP
# Summary of the method: as §1
# [6] = target: T6, ELF5 (Homo sapiens, UniProt Q9UKW6-2 1-255)
# T6 sequence: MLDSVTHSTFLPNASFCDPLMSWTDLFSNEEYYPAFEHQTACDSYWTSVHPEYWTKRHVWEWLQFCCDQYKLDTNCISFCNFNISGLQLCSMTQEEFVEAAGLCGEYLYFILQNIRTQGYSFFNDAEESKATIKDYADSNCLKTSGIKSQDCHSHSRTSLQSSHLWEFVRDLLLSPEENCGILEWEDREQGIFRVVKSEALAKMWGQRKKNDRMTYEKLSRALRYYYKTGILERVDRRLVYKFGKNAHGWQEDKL
# Summary of the method: as §1
# [7] = target: T7, ETV3 (Homo sapiens, UniProt P41162-2 1-143)
# T7 sequence: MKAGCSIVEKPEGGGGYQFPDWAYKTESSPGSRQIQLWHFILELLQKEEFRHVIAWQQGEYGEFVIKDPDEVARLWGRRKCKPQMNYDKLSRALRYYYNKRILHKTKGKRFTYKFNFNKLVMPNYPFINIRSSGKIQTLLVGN
# Summary of the method: as §1
# [8] = target: ETV6 (Homo sapiens, UniProt P41212 1-452)
# Summary of the method: as §1
# Chain of ETV6 (P41212 whole entry): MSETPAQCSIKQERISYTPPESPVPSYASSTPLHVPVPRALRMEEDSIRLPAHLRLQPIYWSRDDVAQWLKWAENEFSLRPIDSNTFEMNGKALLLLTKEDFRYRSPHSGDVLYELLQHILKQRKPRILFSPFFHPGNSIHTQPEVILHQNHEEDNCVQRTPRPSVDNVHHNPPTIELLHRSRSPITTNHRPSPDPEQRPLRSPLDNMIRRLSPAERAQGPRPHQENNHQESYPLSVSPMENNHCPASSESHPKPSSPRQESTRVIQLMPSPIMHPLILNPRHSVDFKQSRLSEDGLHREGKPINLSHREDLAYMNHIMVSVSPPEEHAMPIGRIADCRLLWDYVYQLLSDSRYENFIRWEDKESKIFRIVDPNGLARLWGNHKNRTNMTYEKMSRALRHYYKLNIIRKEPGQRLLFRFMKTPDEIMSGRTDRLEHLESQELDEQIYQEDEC
Sequence,binding signal [1],binding signal [2],binding signal [3],binding signal [4],binding signal [5],binding signal [6],binding signal [7],binding signal [8]
CGTCCG,"1.32 fold enrichment (6-mer frequency, TF over GST control)","1.19 fold enrichment (6-mer frequency, TF over GST control)","1.28 fold enrichment (6-mer frequency, TF over GST control)","1.48 fold enrichment (6-mer frequency, TF over GST control)","1.37 fold enrichment (6-mer frequency, TF over GST control)","1.44 fold enrichment (6-mer frequency, TF over GST control)","1.22 fold enrichment (6-mer frequency, TF over GST control)","1.34 fold enrichment (6-mer frequency, TF over GST control)"
TGTCCC,"1.26 fold enrichment (6-mer frequency, TF over GST control)","1.18 fold enrichment (6-mer frequency, TF over GST control)","1.41 fold enrichment (6-mer frequency, TF over GST control)","1.34 fold enrichment (6-mer frequency, TF over GST control)","1.46 fold enrichment (6-mer frequency, TF over GST control)","1.44 fold enrichment (6-mer frequency, TF over GST control)","1.2 fold enrichment (6-mer frequency, TF over GST control)","1.28 fold enrichment (6-mer frequency, TF over GST control)"
CACTTG,"1.41 fold enrichment (6-mer frequency, TF over GST control)","1.22 fold enrichment (6-mer frequency, TF over GST control)","1.32 fold enrichment (6-mer frequency, TF over GST control)","1.35 fold enrichment (6-mer frequency, TF over GST control)","1.37 fold enrichment (6-mer frequency, TF over GST control)","1.33 fold enrichment (6-mer frequency, TF over GST control)","1.39 fold enrichment (6-mer frequency, TF over GST control)","1.31 fold enrichment (6-mer frequency, TF over GST control)"
AACGGC,"1.2 fold enrichment (6-mer frequency, TF over GST control)","1.23 fold enrichment (6-mer frequency, TF over GST control)","1.22 fold enrichment (6-mer frequency, TF over GST control)","1.16 fold enrichment (6-mer frequency, TF over GST control)","1.11 fold enrichment (6-mer frequency, TF over GST control)","1.16 fold enrichment (6-mer frequency, TF over GST control)","1.29 fold enrichment (6-mer frequency, TF over GST control)","1.26 fold enrichment (6-mer frequency, TF over GST control)"
GGAAAT,"2.42 fold enrichment (6-mer frequency, TF over GST control)","2.66 fold enrichment (6-mer frequency, TF over GST control)","2.75 fold enrichment (6-mer frequency, TF over GST control)","2.56 fold enrichment (6-mer frequency, TF over GST control)","2.56 fold enrichment (6-mer frequency, TF over GST control)","3.68 fold enrichment (6-mer frequency, TF over GST control)","2.88 fold enrichment (6-mer frequency, TF over GST control)","3.32 fold enrichment (6-mer frequency, TF over GST control)"
GAATTG,"1.1 fold enrichment (6-mer frequency, TF over GST control)","1.07 fold enrichment (6-mer frequency, TF over GST control)","1.13 fold enrichment (6-mer frequency, TF over GST control)","1.14 fold enrichment (6-mer frequency, TF over GST control)","1.22 fold enrichment (6-mer frequency, TF over GST control)","1.13 fold enrichment (6-mer frequency, TF over GST control)","1.03 fold enrichment (6-mer frequency, TF over GST control)","1.06 fold enrichment (6-mer frequency, TF over GST control)"
GTGCTC,"1.28 fold enrichment (6-mer frequency, TF over GST control)","1.19 fold enrichment (6-mer frequency, TF over GST control)","1.26 fold enrichment (6-mer frequency, TF over GST control)","1.05 fold enrichment (6-mer frequency, TF over GST control)","1.25 fold enrichment (6-mer frequency, TF over GST control)","1.22 fold enrichment (6-mer frequency, TF over GST control)","1.25 fold enrichment (6-mer frequency, TF over GST control)","1.32 fold enrichment (6-mer frequency, TF over GST control)"
ACATCG,"1.11 fold enrichment (6-mer frequency, TF over GST control)","1.18 fold enrichment (6-mer frequency, TF over GST control)","1.02 fold enrichment (6-mer frequency, TF over GST control)","1.08 fold enrichment (6-mer frequency, TF over GST control)","1.07 fold enrichment (6-mer frequency, TF over GST control)","1.01 fold enrichment (6-mer frequency, TF over GST control)","1.08 fold enrichment (6-mer frequency, TF over GST control)","1.04 fold enrichment (6-mer frequency, TF over GST control)"
CTCCTG,"1.49 fold enrichment (6-mer frequency, TF over GST control)","1.72 fold enrichment (6-mer frequency, TF over GST control)","1.86 fold enrichment (6-mer frequency, TF over GST control)","1.6 fold enrichment (6-mer frequency, TF over GST control)","1.64 fold enrichment (6-mer frequency, TF over GST control)","1.6 fold enrichment (6-mer frequency, TF over GST control)","1.43 fold enrichment (6-mer frequency, TF over GST control)","1.59 fold enrichment (6-mer frequency, TF over GST control)"
ACACTA,"1.15 fold enrichment (6-mer frequency, TF over GST control)","1.18 fold enrichment (6-mer frequency, TF over GST control)","1.1 fold enrichment (6-mer frequency, TF over GST control)","1.09 fold enrichment (6-mer frequency, TF over GST control)","1.15 fold enrichment (6-mer frequency, TF over GST control)","1.09 fold enrichment (6-mer frequency, TF over GST control)","1.12 fold enrichment (6-mer frequency, TF over GST control)","1.21 fold enrichment (6-mer frequency, TF over GST control)"
TCTCAA,"1.22 fold enrichment (6-mer frequency, TF over GST control)","1.28 fold enrichment (6-mer frequency, TF over GST control)","1.25 fold enrichment (6-mer frequency, TF over GST control)","1.23 fold enrichment (6-mer frequency, TF over GST control)","1.17 fold enrichment (6-mer frequency, TF over GST control)","1.15 fold enrichment (6-mer frequency, TF over GST control)","1.3 fold enrichment (6-mer frequency, TF over GST control)","1.27 fold enrichment (6-mer frequency, TF over GST control)"
GTATGC,"1.05 fold enrichment (6-mer frequency, TF over GST control)","1.23 fold enrichment (6-mer frequency, TF over GST control)","1.24 fold enrichment (6-mer frequency, TF over GST control)","1.18 fold enrichment (6-mer frequency, TF over GST control)","1.27 fold enrichment (6-mer frequency, TF over GST control)","1.11 fold enrichment (6-mer frequency, TF over GST control)","1.24 fold enrichment (6-mer frequency, TF over GST control)","1.09 fold enrichment (6-mer frequency, TF over GST control)"
TGCGAC,"1.22 fold enrichment (6-mer frequency, TF over GST control)","1.32 fold enrichment (6-mer frequency, TF over GST control)","1.19 fold enrichment (6-mer frequency, TF over GST control)","1.15 fold enrichment (6-mer frequency, TF over GST control)","1.29 fold enrichment (6-mer frequency, TF over GST control)","1.2 fold enrichment (6-mer frequency, TF over GST control)","1.27 fold enrichment (6-mer frequency, TF over GST control)","1.28 fold enrichment (6-mer frequency, TF over GST control)"
CCCACC,"1.16 fold enrichment (6-mer frequency, TF over GST control)","1.05 fold enrichment (6-mer frequency, TF over GST control)","1.02 fold enrichment (6-mer frequency, TF over GST control)","1.12 fold enrichment (6-mer frequency, TF over GST control)","1.08 fold enrichment (6-mer frequency, TF over GST control)","1.15 fold enrichment (6-mer frequency, TF over GST control)","1.06 fold enrichment (6-mer frequency, TF over GST control)","1.12 fold enrichment (6-mer frequency, TF over GST control)"
GTTTAT,"1.17 fold enrichment (6-mer frequency, TF over GST control)","1.26 fold enrichment (6-mer frequency, TF over GST control)","1.1 fold enrichment (6-mer frequency, TF over GST control)","1.11 fold enrichment (6-mer frequency, TF over GST control)","1.19 fold enrichment (6-mer frequency, TF over GST control)","1.14 fold enrichment (6-mer frequency, TF over GST control)","1.1 fold enrichment (6-mer frequency, TF over GST control)","1.18 fold enrichment (6-mer frequency, TF over GST control)"
